Consider 48 compounds from PubChem BioAssay AID686979 (National Center for Advancing Translational Sciences (NCATS), 2013).

Among all 420,000 compounds or so, about 50,000 (12%) were called active. About 26% were inconclusive and are not listed. The list comes from a sample in which actives are over-represented; it also holds similar structures and randomly drawn compounds. Unmarked numbers belong to inactive results. Calls come from the whole dose curve; as a rule, active = well fitted inhibition curve with a large enough effect; inconclusive = small, poorly fitted or top-dose-only effect; inactive = flat fitted curve, though single readings scatter. Where a SMILES comes first, the peptide text is derived from it. Bridges are numbered along the chain shown (N, C = ends). [ ]: non-standard residue; d: D form. The star is where a group is joined. X4 = CC[C@H](C)CCCCC(=O)*; Dab = NCC[C@H](N)C(=O)O
% is set by controls: 0 for no effect and ±100 for the full control effect; potency is the fitted concentration of half-maximal effect.

This experiment in a line: qHTS for Inhibitors of human tyrosyl-DNA phosphodiesterase 1 (TDP1): qHTS in cells in presence of CPT. Note: nearly all actives have a fitted effect of over 55% in size. Particulars: chicken DT40 Tdp1-/-;hTDP1 cells + 20 nM CPT, ATP luminescence, 48 h; series mostly up to 46.2 µM; activity change, negative = growth inhibition: at the top concentration. In outline: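 Chicken DT40 Tdp1-/- cells complemented with human TDP1, 400 cells/well, exposed to compounds plus 20 nM camptothecin for at least 48 h at 37 C; viability read as ATP content by CellTiter-Glo luminescence.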
For orientation: Quantitative high-throughput screening tests each substance at several concentrations.
`Cc1ccc(Nc2nc(CSc3nnc(-c4ccncc4)n3-c3ccccc3C)cs2)cc1`: the Potency was 13 µM (active). With `Cc1cccc(C(=O)Nc2ccc(C(=O)N/N=C/c3cccc(C)n3)cc2)c1`, the “activity change, negative = growth inhibition” value was -21.6%. For `OC(c1ccccc1)c1nc(/C=C/c2ccc(C(F)(F)F)cc2)cs1` (stereo not drawn), the “activity change, negative = growth inhibition” value was -21.7%. Consider `CCN(C(=O)Cc1c(C(=O)O)n(CC)c2ccccc12)c1ccccc1C`, for which the “activity change, negative = growth inhibition” value is 9.41%. Turning to `CCn1ccnc1CN(C)Cc1nc(-c2ccc3c(c2)OCO3)no1`, the “activity change, negative = growth inhibition” value is -11.6%. Take `COc1ccc(S(=O)(=O)N2CCCCC2)cc1Br`: the “activity change, negative = growth inhibition” value is 0.0514%. As to `CC(C)n1cnc2c(NCc3ccccc3)cc(OCC3CCN(C)CC3)cc21`, the Potency was 20.6 µM (active). In the case of `CCOc1ccc(/C=N/Nc2nncc(-c3ccccc3)n2)cc1OC`, the Potency was 16.4 µM (active). Take `COc1ccc(CCNC(=S)NC(=O)/C=C/c2ccc(C)cc2)cc1OC`: the “activity change, negative = growth inhibition” value was -23.2%. On the same count and under the same terms, with `CCOc1ccc(NC(=O)CN(C)CC(=O)NC(C)c2ccccc2)cc1OCC` (stereo not drawn) the figure was -9.01%. Turning to `CC(Sc1nnc(CNC(=O)c2ccccc2F)n1C)C(=O)Nc1nccs1` (stereo not drawn), the “activity change, negative = growth inhibition” value was -16.6%. Same read-out and setting: the value for `COc1ccc(C(=O)OCC(=O)N2CC(=O)Nc3ccccc32)cc1Br` was -8.62%; that for `Cc1ccccc1OCC(=O)NNC(=O)c1cc(S(=O)(=O)N(C)C)ccc1N1CCCC1` was -16.2%. With `CC1(Cc2ccccc2C#N)C(=O)Nc2ccc(-c3ccc4[nH]ccc4c3)cc21` (stereo not drawn), the Potency is 1.46 µM (active).

Take `CC1CN(Cc2ccccc2)C(=S)NC1=O` (stereo not drawn): the “activity change, negative = growth inhibition” value is 7.52%. `O=C(CN1C(=O)C2C3CCC(C3)C2C1=O)Oc1ccc2ccccc2c1` (stereo not drawn): the “activity change, negative = growth inhibition” value was 1.24%. Same read-out and setting: with `COc1ccc(CC(=O)Nc2ccc(C(=O)NC(C)(C)C)cc2)cc1` the figure was -12.6%; with `O=C(NCC(=O)N(CC1CCCO1)C(C(=O)NC1CCCCC1)c1ccccc1)c1ccco1` (stereo not drawn), -3.29%. Turning to `CCC(=O)Nc1c(C(=O)N2CCN(c3ccc(F)cc3)CC2)oc2ccccc12`, the Potency was 13 µM (active). Take `COc1ccc(NC(=O)COC(=O)c2n[nH]c3ccccc23)c(OC)c1`: the “activity change, negative = growth inhibition” value is -22.8%.

Take `COc1ccc2oc(C(=O)NCC(Cc3ccccc3)N(C)C)c(C)c2c1` (stereo not drawn): the Potency result is “inactive”.

As to `CC(C)N(C(=O)Cn1cc(S(=O)(=O)CC(=O)N2CCOCC2)c2ccccc21)C(C)C`, the “activity change, negative = growth inhibition” value is -12.8%. Same read-out and setting: with `COc1ccc(C(=O)NCC2CCCO2)cc1S(=O)(=O)NCc1ccc(Cl)cc1` (stereo not drawn) the figure was -18.3%; with `COc1ccc(NC(=S)NCCNC(C)=O)cc1`, -3.51%.

As for `CS(=O)(=O)c1ccc(-c2nnc(NC(=O)c3ccc4c(c3)OCCO4)o2)cc1`, the “activity change, negative = growth inhibition” value was -17.5%. Consider `COc1ccc(S(=O)(=O)NC(CC(=O)NCc2ccccc2OC)c2ccco2)cc1` (stereo not drawn), for which the “activity change, negative = growth inhibition” value was -22.8%. As for `O=S1(=O)CCC(NC(=S)SCc2ccccc2Br)C1` (stereo not drawn), the Potency is 8.2 µM (active). Same read-out and setting: the value for `COc1cccc(NC(=O)C2CCCN(c3ncnc4c3nc3n4CCCCC3)C2)c1` (stereo not drawn) was 20.6 µM (active). In the case of `Cc1noc(C)c1NC(=O)Nc1ccc2c(c1)C(=O)N([C@H](C)CO)C[C@H](C)[C@@H](CN(C)C(=O)Nc1ccccc1)O2`, the “activity change, negative = growth inhibition” value is 4.33%. As to `CC(=O)c1ccc(-c2nnc(CCC(=O)N(C)Cc3cnc4ccccn34)o2)s1`, the “activity change, negative = growth inhibition” value was 0.834%. On the same count and under the same terms, with `CCC(C)c1ccc(NC(=S)NCc2ccccn2)cc1` (stereo not drawn) the figure was -8.87%.

Consider `CCOC(=O)c1ccccc1NC(=O)COC(=O)CCC(=O)N1CCOCC1`, for which the “activity change, negative = growth inhibition” value is 6.01%.

Regarding `O=C(CN1CCCCCC1)NCCN1C(=O)S/C(=C\c2ccccc2Cl)C1=O`, the “activity change, negative = growth inhibition” value is -18.4%.

For the compound `Cc1ccc(C(=O)CSc2ccccc2C(=O)O)cc1`, the “activity change, negative = growth inhibition” value is -2.04%. With `O=S(=O)(NCCCc1ccccc1)c1ccc(Br)cc1`, the “activity change, negative = growth inhibition” value was 0.36%. Still for that read-out and setting: the value for `O=C(C1CCC1)N1CCN(c2ccccc2)CC1` was -15.3%; that for `O=C(c1ccc(F)cc1)N1CCC(C(=O)N2CCN(S(=O)(=O)c3ccccc3Br)CC2)CC1` was -22.5%. The same measure, in the same setting: with `CC[C@H](C)CCCCC(=O)N[C@@H](CCN)C(=O)N[C@H](C(=O)N[C@@H](CCN)C(=O)N[C@H]1CCNC(=O)[C@H]([C@@H](C)O)NC(=O)[C@H](CCN)NC(=O)[C@H](CCN)NC(=O)[C@H](CC(C)C)NC(=O)[C@@H](CC(C)C)NC(=O)[C@H](CCN)NC1=O)[C@@H](C)O` (X4-[Dab]T[Dab][Dab][Dab][dL]L[Dab][Dab]T; lactam 4-C) the figure was 7.64%; with `Cc1nc2ccccc2c2oc(C(=O)NCCCN3CCC(C)CC3)cc12`, -23.5%. Take `O=C(Cc1ccccc1)NNS(=O)(=O)c1ccc([N+](=O)[O-])cc1`: the “activity change, negative = growth inhibition” value was -20.3%. In the case of `COc1ccc(-c2nc3cc([N+](=O)[O-])ccc3o2)cc1OC`, the “activity change, negative = growth inhibition” value is 27.4%. On the same count and under the same terms, the value for `COC(=O)C1CCCCN1C(=O)c1ccc(OC2CCN(C(C)=O)CC2)c(OC)c1` (stereo not drawn) was -5.71%. Take `Cc1oc2ccc(O)c(CN3CCCCC3)c2c1C(=O)Nc1cccc(C(F)(F)F)c1`: the Potency is 11.6 µM (active). As to `COc1cccc(NC(=O)C2C(c3ccccc3)C2(Cl)Cl)c1` (stereo not drawn), the Potency was 29.1 µM (active). Turning to `CCc1cc2c(NC(Cc3ccccc3)C(=O)O)ncnc2s1` (stereo not drawn), the “activity change, negative = growth inhibition” value was -3.93%. Turning to `CCOC(=O)c1ccc(NC(=O)CCS(=O)(=O)c2ccc(C)cc2)cc1`, the Potency is 18.4 µM (active). Regarding `Cc1ccc(S(=O)(=O)N(C)C)cc1NC(=O)c1n[nH]c(=O)c2ccccc12`, the Potency was 18.4 µM (active). `CCCCOC(=O)CSc1ncnc2sc3c(c12)CCC(C)C3` (stereo not drawn): the “activity change, negative = growth inhibition” value is -16.3%.
